PI5P4Ka inh: qHTS for Inhibitors of phosphatidylinositol 5-phosphate 4-kinase (PI5P4K); max response, %; Phosphatidylinositol 5-phosphate 4-kinase type-2 alpha (Homo sapiens), P48426; PI5P4Kalpha enzyme, ADP-Glo luminescence, 60 min; hits give low values; 330,000 compounds, 1.2% hits; active means max response of -50% or lower; inconclusive means between -30% and -50%; inactive means -30% or higher; further: value at the top dose of about 77 µM; on the % scale 0 is the no-effect control and ±100 the full control effect
Target sequence (P48426 whole entry, looked up): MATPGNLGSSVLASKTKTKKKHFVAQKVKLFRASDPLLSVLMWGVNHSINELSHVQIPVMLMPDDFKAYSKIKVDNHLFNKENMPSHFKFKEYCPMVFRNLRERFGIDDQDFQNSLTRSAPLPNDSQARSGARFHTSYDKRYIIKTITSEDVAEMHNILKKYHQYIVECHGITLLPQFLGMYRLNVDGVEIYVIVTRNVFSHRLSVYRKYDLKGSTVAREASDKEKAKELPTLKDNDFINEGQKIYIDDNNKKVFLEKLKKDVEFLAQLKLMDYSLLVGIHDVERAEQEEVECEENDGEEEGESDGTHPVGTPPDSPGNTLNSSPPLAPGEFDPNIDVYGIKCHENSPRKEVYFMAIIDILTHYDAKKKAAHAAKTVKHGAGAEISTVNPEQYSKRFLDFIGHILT
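Single end-point luminescence (ADP-Glo) quantified ADP from PI5P4Kalpha turnover; ATP 5 microM final, 1 h at RT, 0.1% CHAPS and 0.28 mM EGTA in HEPES pH 7.4.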
JMJD2A Tudor inh: qHTS Assay for Inhibitors of JMJD2A-Tudor Domain; Lysine-specific demethylase 4A (Homo sapiens), O75164; AlphaScreen JMJD2A-Tudor / H3K4me3 peptide binding; Potency, µM (doses to about 114 µM), for inactives: at the highest dose activity change, negative = inhibition, actives largely listed as inhibitors; 390,000 compounds, 4.4% hits; AID 504339, 2011; further: potency means the concentration at half of the fitted maximal effect; on the % scale 0 is the no-effect control and ±100 the full control effect; nearly all actives have a fitted effect of over 50% in size
G9a inh: qHTS Assay for Inhibitors of Histone Lysine Methyltransferase G9a. G9a H3K9 monomethylation, AlphaScreen, 2 h. Histone-lysine N-methyltransferase EHMT2 (Homo sapiens), Q96KQ7. Potency, µM (highest dose often 102 µM), inactives show top-dose activity, negative = inhibition, actives largely listed as inhibitors. 350,000 compounds, 8.8% hits; further: potency means the concentration at half of the fitted maximal effect; on the % scale 0 is the no-effect control and ±100 the full control effect; nearly all actives have a fitted effect of over 75% in size
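Signal arises when biotinylated H3K9 peptide, once monomethylated, bridges streptavidin donor and antibody-captured acceptor beads. Enzyme at 20 nM was preincubated 15 min with test compounds; peptide 500 nM and SAM 20 uM then reacted for 2 h.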
BAZ2B inh: qHTS Assay for Inhibitors of BAZ2B | AID 504333, 2011 | AlphaScreen BAZ2B-H3K14Ac peptide displacement | Potency, µM (top dose mostly 114 µM), inactives show at the top dose activity change, negative = inhibition, hits mostly inhibitors | Bromodomain adjacent to zinc finger domain protein 2B (Homo sapiens), Q9UIF8 | 360,000 compounds, 4.4% hits; further: potency means the concentration at half of the fitted maximal effect; on the % scale 0 is the no-effect control and ±100 the full control effect; nearly all actives have a fitted effect of over 60% in size
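AlphaScreen luminescence quantifies BAZ2B engagement of H3K14Ac peptide; the protein and biotinylated peptide are both at 50 nM final, buffer PBS pH 7.4 with 0.01% Tween-20, all steps at room temperature.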
HP1b binding inh: HTS for Inhibitors of HP1-beta Chromodomain Interactions with Methylated Histone Tails. Chromobox protein homolog 1 (Homo sapiens), P83916. AlphaScreen HP1-beta / biotin-H3K9me3 peptide binding. Potency, µM (doses to about 114 µM), inactives show at the highest dose activity change, negative = inhibition, most hits filed as inhibitors. 390,000 compounds, 0.56% hits; further: potency means the concentration at half of the fitted maximal effect; nearly all actives have a fitted effect of over 70% in size
Target sequence (P83916 whole entry, looked up): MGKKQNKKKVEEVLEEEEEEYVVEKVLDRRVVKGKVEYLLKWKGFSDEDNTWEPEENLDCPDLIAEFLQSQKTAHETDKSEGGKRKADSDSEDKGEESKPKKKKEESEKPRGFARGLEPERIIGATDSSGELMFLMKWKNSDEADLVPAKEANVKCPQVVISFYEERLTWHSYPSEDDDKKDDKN
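AlphaScreen: HP1-beta (50 nM) preformed 30 min with biotin-H3(1-18)K9me3 peptide (50 nM) in PBS pH 7.4, 0.01% Tween-20. Compound added for 30 min at RT, then streptavidin donor/nickel chelate acceptor beads (10 ug/mL) for 30 min.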
PLK1 PBD inh: qHTS for Inhibitors of PLK1-PDB (polo-like kinase 1 - polo-box domain): Primary Screen; 360,000 compounds, 2.8% hits; Potency, µM, for the others: max response, negative = inhibition, hits mostly inhibitors; Plk1 PBD binding of FITC phosphopeptide, fluorescence polarization; further: potency means the concentration at half of the fitted maximal effect; series mostly up to about 57 µM; on the % scale 0 is the no-effect control and ±100 the full control effect; nearly all actives have a fitted effect of over 65% in size
Numbers without * were called inactive; ? = inconclusive; · = no result given; [ ] = remark or other dose. Shown are actives, neighbours in structure and some others; about 12% of the full set was active somewhere. Unless noted, the call rests on the fitted dose curve; in most records, active means well fitted curve in the direction sought with a large enough effect; inconclusive means small, poorly fitted or top-dose-only effect, or another doubt; inactive means no such curve, though single readings can be large; an effect the other way counts as inactive or inconclusive.

SMILES	PI5P4Ka inh	JMJD2A Tudor inh	G9a inh	BAZ2B inh	HP1b binding inh	PLK1 PBD inh
Cc1cc(=O)[nH]c2nnc(SCc3ccc(F)cc3)n12	·	-14%	-1%[59 µM]	-2%	17%	·
COc1cccc(CN2CCN(C(=O)Nc3ccc([N+](=O)[O-])cc3)CC2)c1	4	-18%	·	-12%	14%	-11%
O=C(CC12CC3CC(CC(Br)(C3)C1)C2)NC1CCCC1	4	6%	?	3%	23%	3%
COC(=O)c1cc(=O)n(Cc2ccc3c(c2)OCO3)c(=Nc2ccccc2)s1	4	?	?	?	-17%	-3%
c1coc(Cn2c(SCc3nc4ccccc4[nH]3)nnc2-c2cccs2)c1	·	-33%	50µM*	-5%	21%	-13%
CN=C(Nc1cc(Cl)ccc1Cl)SC1CC(=O)N(c2ccc(C(=O)OC)cc2)C1=O (configuration not stated)	25	-14%	50µM*	4%	12%	-1%
O=C(/C=C/c1ccco1)Nc1ccccc1N1CCCCC1	-7	-23%	50µM*	?	?	-12%
Cc1nn(-c2ccccc2)c(Cl)c1/C=N/Nc1ccc(Cl)c(C(=O)O)c1	7	?	3.5µM*	?	?	?
C/C(=C\C(=S)Nc1ccccc1)Nc1ccc2ccccc2c1	6	79µM*	-49%[59 µM]	25µM*	?	-18%
CC(=O)N1CCCc2cc(S(=O)(=O)N3CCC(C(=O)NCc4ccccc4Cl)CC3)ccc21	·	-9%	11%[59 µM]	1%	34%[57 µM]	·
CC(OC(=O)CNC(=O)c1ccc(Cl)c(Cl)c1)C(=O)N1CCOCC1 (configuration not stated)	6	-10%	-39%	12%	34%	-2%
CC1CN(C(c2ccco2)c2sc3ncnn3c2O)CC(C)O1 (configuration not stated)	2	-13%	40µM*	5%	49%	-7%
COc1ccc(CCn2c(C)cc(C(=O)COC(=O)c3cnc(C)cn3)c2C)cc1	1	-31%	50µM*	?	35%	2%
Clc1ccccc1OCCCCN1CCCC1	·	3.2µM*	?	?	?	-2%
CC(C)NC(=O)Nc1cccc2c1O[C@H](CN(C)S(C)(=O)=O)[C@@H](C)CN([C@H](C)CO)C2=O	-20	-21%	·	·	20%	-13%
Cc1ccc(CNC(=O)c2cc(C3CC3)nc3c2c(C)nn3-c2cccc(Cl)c2C)cc1	·	-12%	5%[59 µM]	10%[57.1 µM]	29%	·
O=C(NCc1ccccn1)C1CCN(Cc2cccc(OCc3ccccc3)c2)CC1	9	3.5µM*	-14%	?	?	1%
CC(=O)NS(=O)(=O)c1cccnc1Nc1ccc(Cl)c(Cl)c1	?	-3%[11.4 µM]	?	-5%	-2%	9.5µM*
CCC(=O)N1N=C(c2ccc(NS(=O)(=O)c3ccc(C)cc3)cc2)CC1c1ccco1 (configuration not stated)	-2	-29%	·	·	23%	0%
Cc1nn(C(C)C(=O)NNC(=S)Nc2ccc(F)cc2)c(C)c1[N+](=O)[O-] (configuration not stated)	·	-16%	45µM*	0%	17%	0%
O=C(Nc1cccc(F)c1)Nc1nnc([C@@H]2O[C@H](CO)[C@@H](O)[C@H]2O)s1	-1	·	·	·	·	-5%
CCCCCCNc1nc(-c2ccc(OC)cc2)c(CCC(=O)O)s1	2	-16%	45µM*	?	-2%	?
Cc1cc(NC(=O)CCOc2ccc(F)cc2)no1	-8	-1%	56µM*	-9%	36%	-22%
CCc1cccc(CC)c1NC(=O)c1cccc(N)c1	-14	56µM*	36%[12.7 µM]	-5%	?	21µM*
Cc1ccc(C(=O)N2N=C(c3cccc(NS(C)(=O)=O)c3)CC2c2cccs2)cc1 (configuration not stated)	-6	-27%	-6%	-26%	10%	-9%
SMILES	PI5P4Ka inh	JMJD2A Tudor inh	G9a inh	BAZ2B inh	HP1b binding inh	PLK1 PBD inh
COc1ccc(Cn2c(=O)sc3ccccc32)cc1	3	23%	24%[59 µM]	71%	68%	4%
CCCC1C2C(=O)N(c3ccc(OC)cc3)C(=O)C2ON1c1ccccc1 (configuration not stated)	·	-23%	11%	5%	26%	-6%
C/C=C/Cn1c(SCCCc2ccccc2)nc2c1c(=O)[nH]c(=O)n2C	-2	-25%	45µM*	-6%	-10%	-18%
NNC(=S)NCc1ccco1	-22	89µM*	4%	-35%	1%	?
O=C(Nc1nnc(S(=O)(=O)N2CCCCC2)s1)c1ccc(Cl)cc1	-22	1%	?	?	42%	-11%
Oc1c(Cl)cc(Cl)cc1/C=N/c1nc(-c2ccc(Cl)cc2)cs1	?	?	?	-26%	-6%	-13%
Cc1ccc(CNC(=O)C2CCCN(S(=O)(=O)c3ccc4c(ccn4C)c3)C2)cc1 (configuration not stated)	·	-7%	3%[59 µM]	-1%	21%[57 µM]	·
COc1cccc(C2/C(=C(\O)c3ccc4c(c3)OCCO4)C(=O)C(=O)N2CCCn2ccnc2)c1 (configuration not stated)	-8	63µM*	?	56µM*	20%	27µM*
Cc1cccc(-c2nnc(SCC(=O)NC3CCCC3)o2)c1	12	1%	3%	-2%	22%	0%
N#C/C(=C/c1cn(CC(=O)O)c2ccccc12)C(=O)NCc1ccccc1	-6	-4%	56µM*	?	34%	-5%
CN1CCN(C(=O)/C(=C/c2ccc(N(C)C)cc2)NC(=O)c2ccccc2)CC1	3	-14%	?	-28%	-3%	7%
COc1cc(OC)cc(C(=O)NC(=S)N(Cc2ccccc2)C(C)C)c1	-3	-33%	80%[2.33 µM]	?	5%	-14%
CCOc1ncccc1C(=O)Nc1cc(S(=O)(=O)N(CC)CC)ccc1N1CCOCC1	0	-30%	·	·	-6%	17µM*
Cc1nn(C)c(C)c1CCC(=O)N1CCCC(C(=O)c2cccc(OC(C)C)c2)C1 (configuration not stated)	-3	-25%	7%	-2%	11%	27µM*
COc1cc(-c2ccno2)ccc1S(=O)(=O)N1CCN(c2ccccc2F)CC1	·	-6%	12%[59 µM]	-6%	17%	·
CCC(=O)N1c2ccccc2CC1C(=O)NCc1ccccc1Cl (configuration not stated)	·	3%	0%[12.7 µM]	-2%	35%	·
Cc1nc(-c2ccc3c(c2)OCCO3)cs1	7	-11%	32µM*	-16%	8%	30µM*
CC(C)CC1C(=O)N(Cc2cn(Cc3ccco3)nn2)CCS(=O)(=O)N1Cc1ccc(-c2ccc(F)cc2)cc1 (configuration not stated)	-5	·	·	·	·	-16%
Cc1ccc(N2CCN(S(=O)(=O)c3ccc4oc(=O)ccc4c3)CC2)c(C)c1	0	-13%	8%	1%	27%	4%

Source: PubChem BioAssay
